According to PubChem BioAssay AID2435 (The Scripps Research Institute Molecular Screening Center, 2010):
Hit rate of the full screen: of about 320,000 compounds, about 1,000 (0.31%) were called active.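 Rule for the calls: active = activation above the mean of all tested compounds plus 3 SD, cutoff set per screening run (cut at about 20% in these data); inactive = the rest.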 The full list was thinned out, with actives kept by preference.

molecular target: Oxytocin receptor (Homo sapiens) (UniProt P30559); assay: human OXTR agonists, primary screen, fluorescence, CHO-OTR cells, Fluo-8 calcium (AID 2435); conditions: Fluo-8 calcium fluorescence, at 3 µM, active compounds read high, normalized: DMSO 0%, oxytocin 100%;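 note: peak over basal fluorescence ratio from a 100 s FLIPR kinetic read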
Sequence (P30559 whole entry, looked up): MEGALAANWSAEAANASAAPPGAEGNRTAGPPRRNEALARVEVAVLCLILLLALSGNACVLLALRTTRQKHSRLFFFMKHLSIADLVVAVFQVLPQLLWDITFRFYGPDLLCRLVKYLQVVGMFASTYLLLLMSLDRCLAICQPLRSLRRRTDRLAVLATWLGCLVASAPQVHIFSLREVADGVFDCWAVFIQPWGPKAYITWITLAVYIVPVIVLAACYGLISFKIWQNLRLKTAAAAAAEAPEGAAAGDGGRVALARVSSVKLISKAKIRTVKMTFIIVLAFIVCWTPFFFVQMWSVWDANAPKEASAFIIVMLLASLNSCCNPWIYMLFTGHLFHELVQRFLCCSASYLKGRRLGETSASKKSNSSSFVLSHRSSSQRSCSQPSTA

Compound	activation
Cc1cc(C(=O)NC2CCN(Cc3ccccc3)CC2)n[nH]1	0.51% (inactive)
C/C(=N\NS(=O)(=O)c1ccc(Cl)cc1)c1ccc(NC(=O)c2ccco2)cc1	24.5% (active)
Cc1cc(S(=O)(=O)c2cc3ccc(O)c(C)c3oc2=O)ccc1F	20.6% (active)
CC(Oc1cccc(Cl)c1)C(=O)Nc1ccc(S(=O)(=O)Nc2ncccn2)cc1 (configuration not stated)	1.17% (inactive)
COCCn1c(=O)[nH]c(=O)c2cc(C(=O)c3cc(OC)ccc3O)cnc21	-0.31% (inactive)
O=c1c2ccccc2nc2n1C(CSc1ccc(F)cc1)CN2 (configuration not stated)	0.69% (inactive)
O=C(CSc1ncnc2sccc12)N1CCN(C(=O)c2cccs2)CC1	1.17% (inactive)
COc1ccc(C(=O)NC(=S)NNC(=O)CCc2ccccc2)cc1	46% (active)
COc1ccc(NS(=O)(=O)c2ccc(NC(=O)c3ccc(N(C)S(C)(=O)=O)cc3)cc2)cc1	2.34% (inactive)
CCCN(CC(=O)Nc1ccccc1OC)C(=O)CCC(=O)c1ccc(F)cc1	-2.01% (inactive)
O=C(c1ccco1)N1CCN(C(=O)C2CC(c3ccc(F)cc3)=NO2)CC1 (configuration not stated)	38.1% (active)
COc1ccc(CNC(=O)CCC(=O)Nc2nnc(C(C)C)s2)cc1	-0.01% (inactive)
Cc1cc(F)ccc1N1CCC(N2CCN(C)C(CCO)C2)CC1 (configuration not stated)	0.09% (inactive)
Cc1ccccc1N1CC(C(=O)Nc2ccc(S(=O)(=O)N3CCCC3)cc2)CC1=O (configuration not stated)	1.72% (inactive)
Cc1ccccc1NC(=S)NC(=O)Cc1ccc(Cl)cc1	28% (active)
CC1=CC=CC2=N/C(=N\S(=O)(=O)c3ccc(F)cc3F)c3ccccc3CN12	-2.27% (inactive)
CCS(=O)(=O)N1CCCC(C(=O)NCCCN(C)Cc2ccccc2)C1 (configuration not stated)	-0.22% (inactive)
O=C(C1CCCN1S(=O)(=O)c1ccc(Br)cc1)N1CCOCC1 (configuration not stated)	-0.61% (inactive)
O=C(NCc1ccncc1)C(=O)NCC1OCCN1S(=O)(=O)c1ccc(Br)cc1 (configuration not stated)	0.38% (inactive)
Cc1ccc(-c2nn(-c3ccccc3)cc2C(=O)NC2CCC(O)CC2)cc1 (configuration not stated)	0.66% (inactive)
O=C(Cc1ccc(Cl)cc1)NC(=S)Nc1ccccc1O	55.4% (active)
CC(=O)c1ccc(NC(=O)c2sc3nc4n(c(=O)c3c2C)CCCCC4)cc1	7.14% (inactive)
CCOC(=O)Cn1c(-c2cccnc2Cl)nc2ccccc21	0.33% (inactive)

Compound	activation
COc1ccc(/C=C2\SC(=S)N(CCC(=O)Nc3cccc(C(=O)O)c3)C2=O)cc1OC	-0.74% (inactive)
C/C(=N/NS(=O)(=O)c1ccccc1)c1ccc(NC(=O)C(F)(F)F)cc1	-0.88% (inactive)
O=S(=O)(c1cccc(Cn2nnc(-c3ccc(F)cc3)n2)c1)N1CCOCC1	18.4% (inactive)
Cc1ccc(-c2cc(C(=O)NN)n[nH]2)o1	-1.85% (inactive)
CCOc1cc(/C=C/c2nc3ccccc3c(=O)[nH]2)cc(Br)c1OC	0.74% (inactive)
Cc1cccn2c(=O)c(/C=C(\C#N)C(N)=O)c(N3CCCCCC3)nc12	-2.52% (inactive)
CCN(Cc1ccccc1)C(=O)CSc1nc(C)cc2c1C(=O)OC2	1.04% (inactive)
COCCNC(=O)NC(=O)COC(=O)C1(c2ccc(Cl)cc2)CC1	-1.47% (inactive)
Cc1ccc(O)c(NC(=O)COc2cc(C)ccc2C)c1	0.92% (inactive)
COc1cc(OC)c(N2CC(C(=O)Nc3cc(Cl)ccc3N3CCOCC3)CC2=O)cc1Cl (configuration not stated)	10.6% (inactive)
Cc1cccc(CN2CCC(CNC(=O)Nc3ccc(F)c(Cl)c3)CC2)c1	28.2% (active)
Cc1nc(-c2ccccc2)cn2c1nc1ccccc12	-2.1% (inactive)
Cc1cc(N)n2nc(-c3ccc(C(C)(C)C)cc3)cc2n1	-1.18% (inactive)
COc1ccc(C(C#N)N2N=C(C)CC2(C)C)cc1 (configuration not stated)	0.73% (inactive)
CCOC(=O)N/N=C1\CC(C)S(=O)(=O)c2ccc(Cl)cc21 (configuration not stated)	-2.06% (inactive)
CCOc1ccc(C)cc1S(=O)(=O)NC1CCCCCC1	-1.02% (inactive)
CCOC(=O)/C=c1\s/c(=C\c2ccc(C#N)cc2)c(=O)n1CC(=O)Nc1cccc(C)c1C	0.18% (inactive)
COc1cc(OC)c(-n2cc(-c3ccc(Cl)cc3)[nH]c2=O)cc1Cl	42.2% (active)
O=C(NCCCc1ccccc1)C(=O)NCC1OCCN1S(=O)(=O)c1ccccc1 (configuration not stated)	-0.3% (inactive)
COc1ccc(N2CCN(C(=O)[C@@H](NC(=O)c3cc(OC)cc(OC)c3)C(C)C)CC2)cc1	-0.71% (inactive)
COC(=O)Cc1ccc(NC(=S)NCc2ccc(Cl)cc2)cc1	7.5% (inactive)
CN(C)c1ccc(/C=C2\NC(=S)N(Cc3ccccc3)C2=O)cc1	51.8% (active)
CCc1ccc(C2N3CC4([N+](=O)[O-])CN2CC([N+](=O)[O-])(C3)C4(C)C)cc1 (configuration not stated)	-1.26% (inactive)

Compound	activation
O=C(NNC(=S)NC(=O)c1cn(-c2ccccc2)nc1-c1ccccc1)c1ccncc1	21.2% (active)
Cc1ccc(NC(=S)NC(=O)c2ccc(-c3ccccc3)cc2)cc1	1.22% (inactive)
CCOc1ccc(N(C(=O)c2snc(C(N)=O)c2N)C(C(=O)NCC2CCCO2)c2c[nH]c3ccccc23)cc1 (configuration not stated)	1.87% (inactive)
CN(C)c1ccc(C=C2C(=O)OC3(CCCC3)OC2=O)cc1	3.44% (inactive)
Cc1cc2nc3c(=O)n(Cc4ccccc4)c(=O)[nH]c3nc2cc1N	52.9% (active)
COc1ccc(C(=O)NNC(=O)c2cc(C)[nH]n2)cc1	-1.68% (inactive)
COc1ccc(NS(=O)(=O)c2ccc(Oc3c(C#N)cccc3C#N)cc2)cc1	21.2% (active)
COc1ccc(OC)c(C(C)NC(=S)Nc2ccc(S(=O)(=O)Nc3ncccn3)cc2)c1 (configuration not stated)	-0.31% (inactive)
O=c1c2ccccc2nc2n1C(CSCc1ccccc1)CS2 (configuration not stated)	0.87% (inactive)
CC(/C=C/c1ccccc1)=N\NC(=O)C1CC1(C)c1ccccc1 (configuration not stated)	-2.09% (inactive)
O=C(O)/C=C/c1ccc(OCCCF)cc1	0.01% (inactive)
NC(=O)C1=C[C@@H](c2csc3ccccc23)C[C@@H](OCc2ccc(CO)cc2)O1	5% (inactive)
COc1ccc(C(=O)NC(=S)NC2CCCCC2)cc1	-1.13% (inactive)
COCCn1c(N)c(NCc2ccccc2)c(=O)[nH]c1=O	0.2% (inactive)
Cc1nc(CN2CCN(C(=O)CCc3nnc(Cc4c[nH]c5ccccc45)o3)CC2)cs1	-0.27% (inactive)
CNC[C@H](CC1CCCCC1)NC[C@H](NCCC1CCCC1)[C@H](C)O	3.53% (inactive)
CC1CCN(CCC(=O)Nc2ccccc2)CC1	-0.16% (inactive)
COc1ccc(OC)c(NC(=S)N2CCc3ccccc3C2)c1	-1.2% (inactive)
Cn1c2ccccc2c(=O)c2c(=O)n(Cc3ccco3)c(COc3ccccc3)nc21	1.8% (inactive)
O=C(NCc1ccco1)/C(=C/c1cccc([N+](=O)[O-])c1)NC(=O)c1ccco1	-0.34% (inactive)
O=C(Nc1ccc(O)cc1)c1ccc(NC(=O)c2ccco2)cc1	1.38% (inactive)
NC(=O)C1CCN(C(=O)c2cn(-c3ccccc3)nc2-c2cccnc2)CC1	1.05% (inactive)
Nc1ccc2nc3c(=O)[nH]c(=S)[nH]c3nc2c1	35.4% (active)

Compound	activation
O=C(/C=C/c1ccc2c(c1)OCCO2)c1ccc(O)cc1	1.57% (inactive)
FC(F)(F)c1cc(-c2ccco2)nc(NCc2ccc(Cl)cc2)n1	0.65% (inactive)
COC(=O)c1sc(-c2ccc(C(C)(C)C)cc2)cc1NC(=O)/C=C/C(=O)O	21.9% (active)
O=C(NCc1ccccc1Cl)C1CCN(c2ncnc3c2nc2n3CCCCC2)CC1	0.32% (inactive)
CC(C)(c1ccccc1)c1ccc(OCCN2CCCC2)cc1	16% (inactive)
C=CCSc1nc2c(c(=O)[nH]c(=O)n2C)n1Cc1ccccc1	-0.23% (inactive)
COc1cc(C(F)(F)F)c(C(=O)N(C)c2ccc(Cl)cc2)cn1	-1.66% (inactive)
C=C(C)CSc1nnc(-c2ccc(C)cc2)n1N	-2.48% (inactive)
CCOC(=O)CN(C)S(=O)(=O)c1ccc(-c2cc(C(=O)OC)sc2C(F)(F)F)cc1	1.32% (inactive)
CCc1nn(CCCC(=O)NC(C)c2ccccc2)c(=O)c2cc3occc3n12 (configuration not stated)	-0.99% (inactive)
c1ccc(C2CNCc3c2ccc2ccccc32)cc1 (configuration not stated)	22.4% (active)
CCOc1ccc(/C=C(/NC(=O)c2ccccc2)C(=O)NCCC(=O)O)cc1	0.74% (inactive)
COc1ccc(S(=O)(=O)N(C)CC(=O)N2CCCC2)cc1	1.27% (inactive)
CCc1ccc(-c2nn(-c3ccccc3)cc2CSC(=N)N)cc1	24.2% (active)
Cc1ccccc1CCNC(=O)C1CCC(=O)N(Cc2ccc(Cl)cc2)C1 (configuration not stated)	-1.42% (inactive)
COc1ccc(C(=O)NNC(=S)NC(=O)c2ccccc2[N+](=O)[O-])cc1	-2.16% (inactive)
C=CCSc1nc(N)cc(=O)[nH]1	0.06% (inactive)
C#CCOCCOCCOCCNc1nc(N2CCN(C(=O)C([C@@H](C)CC)n3cc(C(N)COC(=O)C(F)(F)F)nn3)CC2)nc(N2CCN(C(=O)[C@H](Cc3ccc(O)cc3)n3cc(C(N)[C@H](C)CC)nn3)CC2)n1 (some centres not stated)	0.32% (inactive)
COc1ccc(C2C=C(c3ccc(Br)cc3)Nc3nc(NS(C)(=O)=O)nn32)cc1 (configuration not stated)	20.5% (active)
Cc1ccc(CNC(=O)c2ccc3c(c2)S(=O)(=O)c2ccccc2C3=O)cc1	-0.21% (inactive)
CCCCCCCCCCOC(=O)Cn1c(COc2cccc(OC)c2)[n+](C)c2ccccc21	21.5% (active)
NC(=O)C1=C[C@H](c2csc3ccccc23)C[C@H](OCc2ccc(CO)cc2)O1	25.9% (active)
CCCCOc1ccc(CON(C(C)=O)C(C)=O)cc1Cl	-0.28% (inactive)
